Measured values from PubChem BioAssay.

These compounds were tested against Left-right determination factor 2 (Homo sapiens) (UniProt O00292) (assay: LEFTY2 binders on small-molecule microarrays, primary screen, biochemical, small-molecule microarray, 635 nm fluorescence scan (AID 1110)). Conditions: LEFTY2 binding, higher = more signal.
Chain of Left-right determination factor 2 (Homo sapiens) (O00292 whole entry, looked up): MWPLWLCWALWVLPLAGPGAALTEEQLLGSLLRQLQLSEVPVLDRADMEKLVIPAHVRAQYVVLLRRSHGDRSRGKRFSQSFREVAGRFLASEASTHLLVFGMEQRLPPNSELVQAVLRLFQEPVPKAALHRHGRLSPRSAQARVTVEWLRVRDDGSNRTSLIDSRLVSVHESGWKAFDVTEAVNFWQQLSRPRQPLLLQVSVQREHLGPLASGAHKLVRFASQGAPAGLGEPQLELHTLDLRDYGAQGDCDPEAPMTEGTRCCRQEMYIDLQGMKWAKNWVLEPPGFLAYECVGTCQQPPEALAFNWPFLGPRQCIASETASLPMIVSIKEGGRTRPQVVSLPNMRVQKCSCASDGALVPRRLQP
COc1ccc([Si](C)(C)[C@@H]2[C@@H](CC(=O)N3Cc4ccccc4C[C@H]3CO)O[C@]3(C(=O)N(C)c4ccccc43)[C@H]2C)cc1 showed a composite z-score of 0.812.
With O=C(N1CCCCC1)[C@@]1(CCS(=O)(=O)c2ccccc2)COC(c2ccc(OCCCO)cc2)=N1 the composite z-score was -0.0902.
For O=C1NC(=O)C2C1C=CC(C(O)CCc1ccccc1)N2Nc1ccc(Cl)cc1Cl (stereo not given), the composite z-score was -0.448.
Work on C=CCC(OC(C)=O)[C@@H]1[C@@H](N(Cc2cc3ccccc3o2)C(=O)c2ccc(-c3ccccc3)cc2)c2cc(OCCCO)ccc2N1C(=O)c1ccc2ccccc2c1 (stereo not given in full) yielded a composite z-score of 0.0403.
CCOC(=O)C[C@H]1[C@H](OC(=O)Cc2ccc3c(c2)OCO3)[C@@H](NC(=O)Cc2ccc(OC)cc2)c2cc(OCCCO)ccc2N1C(=O)c1ccc2ccccc2n1 was tested, and the composite z-score was 0.155.
COC(=O)c1c2oc(c1C(=O)OC)C(=O)N(Cc1ccccc1)Cc1cn(nn1)C[C@H](Cc1ccccc1)NC(=O)N[C@H](CO)CC2 showed a composite z-score of 0.269.
For NC(N)=NCCCn1cc(CNC(=O)[C@@H](N)Cc2ccccc2)nn1, the composite z-score was 0.566.
In the case of NC(=O)N1C(=O)C2C(C1=O)C1C=C(CCCO)C2C(c2cccs2)N1Cc1cccc(OC(F)(F)F)c1 (stereo not given), the composite z-score is reported as -0.0132.
CCOC(=O)C[C@H]1[C@H](OC(=O)c2cc3ccccc3oc2=O)[C@@H](NC(=O)Cc2ccc(OC)cc2)c2cc(OCCCO)ccc2N1C(=O)c1ccc2ccccc2n1 showed a composite z-score of 0.774.
COCCOC(=O)N1C(=O)[C@@]2(c3cc(C#CC4=CCCCC4)ccc31)[C@H](c1ccc(OCCO)cc1)N1[C@H](c3ccccc3)[C@H](c3ccccc3)OC(=O)[C@H]1[C@@H]2C(=O)NC[C@H](O)c1ccccc1 showed a composite z-score of 0.958.
Work on COC(=O)c1nc2oc1CC[C@@H](CO)NC(=O)N(C)Cc1cnnn1C[C@H](Cc1ccccc1)NC2=O yielded a composite z-score of -1.07.
Work on CN1C(=O)C2C=CC(C(O)COCc3ccccc3)N(N(c3ccccc3)c3ccccc3)C2C1=O (stereo not given) yielded a composite z-score of -0.142.
COc1cc2c(cc1O)C(C)N(Cc1ccc([N+](=O)[O-])o1)CC2 (stereo not given) showed a composite z-score of 0.0215.
Compound C=CCOC(=O)[C@H]1[C@@H]2C(=O)O[C@@H](c3ccccc3)[C@@H](c3ccccc3)N2[C@@H](c2ccc(OCCOC(=O)[C@@H]3C[C@@H]4C(=O)N[C@@H](CCCCN(C)C)C(=O)N4[C@@H]3c3ccc(O)cc3)cc2)[C@]12C(=O)Nc1ccccc12 has a composite z-score of 1.08.
In the case of CCOC(=O)C1=C[C@@H](c2ccccc2)N(S(=O)(=O)c2ccc(C)cc2)[C@H]1c1ccccc1Cl, the composite z-score is reported as 0.553.
With C[N+](C)(C)CCCCCCNC(=O)[C@H]1C[C@H]2C(=O)NCC(=O)N2[C@H]1c1ccc(O)cc1 the composite z-score was 1.03.
Compound COc1cc(CO)cc(I)c1O[C@H]1C=C(C(=O)NCCO)C[C@@H](NCc2ccc(F)cc2)[C@@H]1O has a composite z-score of 0.275.
In the case of COC1OC[C@]2(C)[C@H]3C4=C(CN2C(=O)OC(C)(C)C)[C@H](C)C(CO)C(CO)C4CC[C@@H]13 (stereo not given in full), the composite z-score is reported as -0.134.
O=C1O[C@H](c2ccccc2)[C@H](c2ccccc2)N2[C@H]1[C@@H](C(=O)Nc1nc3ccccc3s1)[C@]1(C(=O)Nc3ccc(C#CCCO)cc31)[C@H]2c1ccc(O)cc1 was tested, and the composite z-score was 0.691.
With C=CCC(OC(C)=O)[C@@H]1[C@@H](N(Cc2cc3ccccc3o2)C(=O)Cc2ccc(F)cc2)c2cc(OCCCO)ccc2N1C(=O)c1ccc2ccccc2c1 (stereo not given in full) the composite z-score was -0.453.
With OCCCC1=CC(c2ccc(CN3CCCC3)cc2)N(Cc2sc3ccccc3c2Cl)CC1 (stereo not given) the composite z-score was 0.758.
Compound O=C1O[C@H](c2ccccc2)[C@H](c2ccccc2)N2[C@H]1[C@@H](C(=O)N1CCN(c3ncccn3)CC1)[C@]1(C(=O)Nc3ccc(C#CC4(O)CCCCCC4)cc31)[C@H]2c1ccc(OCCO)cc1 has a composite z-score of 1.51.
O=C1C2C=CC(C(O)c3ccc(Br)cc3)N(Nc3ccccc3F)C2C(=O)N1c1ccccc1 (stereo not given) showed a composite z-score of -0.134.
With COCCOC(=O)N1C(=O)[C@@]2(c3cc(C#CCC(C(=O)OC)C(=O)OC)ccc31)[C@H](C(=O)N1CCc3cc(OC)c(OC)cc3C1)[C@H]1C(=O)O[C@H](c3ccccc3)[C@H](c3ccccc3)N1[C@@H]2c1ccc(OCCO)cc1 the composite z-score was 0.608.
In the case of CC(CO)N1C(=O)[C@@H]2[C@H]3C(=O)OCC=C[C@H]3OC23C=CCN(CCN2CCOCC2)C(=O)[C@@H]13 (stereo not given in full), the composite z-score is reported as -0.396.
For C=C(COC)C(=O)CC[C@@H](OC(=O)c1cccnc1)c1ccc(OCCO)cc1, the composite z-score was 0.659.
Work on COC(=O)[C@@]1(Cc2ccc(OC)cc2)[C@H]2c3cc(C(=O)N4CCCC4)n(Cc4cccc5ccccc45)c3C[C@H]2CN1C(=O)c1ccccc1 yielded a composite z-score of -0.58.
CC(C)(C)OC(=O)CC[C@@]1(C(=O)NCc2ccccc2)N=C(c2ccc(OCCCO)cc2)O[C@@H]1c1ccccc1N=[N+]=[N-] gave a composite z-score of 0.529.
Compound C=CC[C@@]1(C(=O)N2CCOCC2)N=C(c2ccc(OCCCO)cc2)O[C@@H]1c1ccccc1CN=[N+]=[N-] has a composite z-score of 0.898.
COC(=O)[C@@]1(Cc2ccc(F)cc2)[C@H]2c3cc(C(=O)N4CCCC4)n(CCc4ccc(O)c(O)c4)c3C[C@H]2CN1C(=O)c1ccccc1 was tested, and the composite z-score was -0.772.
Work on CCOC(=O)C[C@H]1[C@H](OC(=O)c2cc3ccccc3oc2=O)[C@@H](NC(=O)c2ccc(-c3ccccc3)cc2)c2cc(OCCCO)ccc2N1C(=O)c1ccc2ccccc2n1 yielded a composite z-score of 0.48.
In the case of COc1ccc([Si](C)(C)[C@H]2[C@H](CCn3cc([C@H](O)c4ccccc4)nn3)O[C@@]3(C(=O)N(Cc4ccc(N5C(=O)c6cccc7cccc5c67)cc4)c4ccccc43)[C@@H]2C)cc1, the composite z-score is reported as -0.638.
Compound C[C@@H]1NC(=O)[C@@]23C(=O)N[C@@H](Cc4ccccc4)C2[C@H](C)[C@@]2(C)O[C@H]2C3/C=C/C/C=C\CNC(=O)[C@@H]2CCCN2C1=O (stereo not given in full) has a composite z-score of -0.301.
COC(=O)[C@@]1(Cc2ccccc2)[C@H]2c3cc(C(=O)N(C)C)n(Cc4c(CO)[nH]cc(C)c4=O)c3C[C@H]2CN1C(=O)c1ccccc1 was tested, and the composite z-score was -0.0086.
For COC(=O)CCCCCCC(=O)Nc1ccc(NC(=O)CCCC[P+](c2ccccc2)(c2ccccc2)c2ccccc2)cc1, the composite z-score was 0.749.
